# Source: the supplement of paper PMC9925115
# Where a name gives a salt, the structure may show the parent alone. ± gives the uncertainty stated by the source.
# Test system: FLX1
# Assay: cell viability z-score within plate (CellTiter-Glo), mean of 3 biological replicates; higher = higher viability relative to plate (less growth inhibition)
# Details: 2 µM; time (hr): 120
# Procedure: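 FLX1 fibrolamellar carcinoma cells (DNAJB1-PRKACA fusion), 600 cells/well in 384-well plates, treated with a Selleck kinase inhibitor library (L1200) at 2 uM for 5 days (120 hr); viability by CellTiter-Glo. A z-score was computed within each plate and averaged over three biological replicates.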
row,Compound,cell viability z-score within plate
1,Cc1cc2c(F)c(Oc3ncnn4cc(OC[C@@H](C)O)c(C)c34)ccc2[nH]1,-1.45 ± 0.81
2,COc1ccc(-c2cc3c(C)nc(N)nc3n([C@H]3CC[C@H](OCCO)CC3)c2=O)cn1,-0.872 ± 0.053
3,COc1cc(OC)c(/C=C/S(=O)(=O)Cc2ccc(OC)c(NCC(=O)O)c2)c(OC)c1,0.00703 ± 0.25
4,CN1CCN(c2ccc3nc(-c4c(N)c5c(F)cccc5[nH]c4=O)[nH]c3c2)CC1 [Dovitinib (TKI-258) Dilactic Acid],0.322 ± 0.38
5,C[C@@H]1CN(CC(=O)Nc2ccc3c(c2)Cc2cccc(-c4cc(=O)cc(N5CCOCC5)o4)c2S3)C[C@H](C)O1,0.915 ± 0.16
6,"CO[C@H]1C[C@@H]2CC[C@@H](C)[C@@](O)(O2)C(=O)C(=O)N2CCCC[C@H]2C(=O)O[C@H]([C@H](C)C[C@@H]2CC[C@@H](OP(C)(C)=O)[C@H](OC)C2)CC(=O)[C@H](C)/C=C(\C)[C@@H](O)[C@@H](OC)C(=O)[C@H](C)C[C@H](C)/C=C/C=C/C=C/1C [Ridaforolimus (Deforolimus, MK-8669)]",-0.102 ± 0.36
7,FC(F)(F)c1ccc(/C=C/c2nc(COc3ccc(CCCCn4ccnn4)cc3)co2)cc1 [Mubritinib (TAK 165)],-0.952 ± 0.95
8,Cn1cnc(N)c2ncnc1-2 [3-Methyladenine (3-MA)],0.219 ± 0.67
9,CS(=O)(=O)N1CCc2c(-c3cnc(N)nc3)nc(N3CCOCC3)nc21,0.617 ± 0.29
10,NC1(c2ccc(-c3nc4ccn5c(=O)[nH]nc5c4cc3-c3ccccc3)cc2)CCC1,-0.0746 ± 0.54
11,COc1cc2nccc(Oc3ccc(NC(=O)NC4CC4)c(Cl)c3)c2cc1C(N)=O [Lenvatinib (E7080)],-0.399 ± 0.11
12,CN1CC[C@H](c2c(O)cc(O)c3c(=O)cc(-c4ccccc4Cl)oc23)[C@H](O)C1 [Flavopiridol (Alvocidib)],0.251 ± 0.25
13,CC(C)(C)NS(=O)(=O)c1cncc(-c2cc(F)c3nc(N)nn3c2)c1,0.16 ± 0.77
14,O=C1Nc2ccc(I)cc2/C1=C/c1cc(Br)c(O)c(Br)c1,1.53 ± 0.35
15,Cc1ccc(NC(=O)c2ccc(CN3CCN(C)CC3)cc2)cc1Nc1nccc(-c2cccnc2)n1 [Imatinib Mesylate (STI571)],-1.25 ± 0.88
16,C[C@@H]1COC(Nc2ccc3ncnc(Nc4ccc(OCc5nccs5)c(Cl)c4)c3c2)=N1 [Varlitinib],0.0259 ± 0.81
17,O=S(=O)(NCCNC/C=C/c1ccc(Br)cc1)c1cccc2cnccc12,-2.86 ± 1.5
18,C=CC(=O)Nc1ccc2ncnc(Nc3cccc(Br)c3)c2c1,-1.55 ± 0.85
19,Cc1ccc(Nc2nccc(N(C)c3ccc4c(C)n(C)nc4c3)n2)cc1S(N)(=O)=O,-0.43 ± 0.49

row,Compound,cell viability z-score within plate
1,CC(C)(C)c1cnc(CSc2cnc(NC(=O)C3CCNCC3)s2)o1,-1.06 ± 1.3
2,O=C(NC[C@H](O)CO)c1ccncc1Nc1ccc(I)cc1F,-0.968 ± 0.82
3,O=C1NC(=O)C(=Cc2ccc(-c3ccc(F)cc3)o2)S1 (stereo in doubt),0.244 ± 0.32
4,Cc1c(NC(=O)OC[C@@H]2COCCN2)cn2ncnc(Nc3ccc4c(cnn4Cc4cccc(F)c4)c3)c12,-2.76 ± 1.1
5,Cc1cnc(Nc2ccc(N3CCN(C)CC3)cc2)nc1Nc1cccc(S(=O)(=O)NC(C)(C)C)c1,0.0181 ± 0.39
6,Cc1cnc(Nc2ccc(OCCN3CCCC3)cc2)nc1Nc1cccc(S(=O)(=O)NC(C)(C)C)c1,-0.235 ± 0.43
7,Cc1cc(C(C)Nc2ccccc2)c2nc(N3CCOCC3)cc(=O)n2c1 (stereo unspecified),-0.144 ± 0.28
8,OCCn1cc(-c2ccc3c(c2)CC/C3=N\O)c(-c2ccncc2)n1,0.788 ± 0.054
9,CN(C)CCCn1cc(C2=C(c3c[nH]c4ccccc34)C(=O)NC2=O)c2ccccc21,-0.651 ± 0.3
10,CN1CCN(C2CCN(C(=O)Nc3cc(Oc4ccc(NC(=O)C5(C(=O)Nc6ccc(F)cc6)CC5)c(F)c4)ccn3)CC2)CC1 [Golvatinib (E7050)],0.521 ± 0.14
11,O=C(O)c1ccc(Nc2ncc3c(n2)-c2ccc(Cl)cc2C(c2c(F)cccc2F)=NC3)cc1,1.2 ± 0.42
12,Cn1cc(-c2ccc3nnc(C(F)(F)c4ccc5ncccc5c4)n3n2)cn1,-0.299 ± 0.51
13,COc1cccc(-c2cc(=O)c3ccccc3o2)c1N,0.538 ± 0.2
14,Cc1cc(O)c2c(c1)C(=O)c1cccc(O)c1C2=O [Chrysophanic Acid],0.539 ± 0.3
15,COc1cc(Nc2ncc(F)c(Nc3ccc4c(n3)NC(=O)C(C)(C)O4)n2)cc(OC)c1OC,0.701 ± 0.4
16,CN1CCC(CNc2ccc3ncc(-c4cccc(OC(F)(F)F)c4)n3n2)CC1 [SGI-1776 free base],0.436 ± 0.2
17,O=c1cc(N2CCOCC2)oc2c(-c3ccccc3)cccc12,0.828 ± 0.37
18,N#Cc1c(Oc2ccc(F)c(NC(=O)Cc3cccc(C(F)(F)F)c3)c2)ccc2nc(NC(=O)C3CC3)sc12,0.529 ± 0.94
19,O=C(c1cccc(Cl)c1F)N1CCN(Cc2cccc(Nc3nccs3)n2)CC1,-0.394 ± 0.96

# Test system: FLX1 + dox-induced PRKAR1A G325D
# Assay: difference in log2 fold change of viability vs plate median (dox-induced PRKAR1A G325D minus uninduced); higher = compound less effective when PKA is inhibited
# Details: concentration: not stated (2 or 5 uM); 5 days
# Procedure: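 For each plate a log2 fold change vs the plate median was derived, and the values without dox were subtracted from those with dox, averaged over three biological replicates.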
row,Compound,difference in log2 fold change of viability
1,Cc1cc2c(F)c(Oc3ncnn4cc(OC[C@@H](C)O)c(C)c34)ccc2[nH]1,0.515
2,COc1ccc(-c2cc3c(C)nc(N)nc3n([C@H]3CC[C@H](OCCO)CC3)c2=O)cn1,0.605
3,COc1cc(OC)c(/C=C/S(=O)(=O)Cc2ccc(OC)c(NCC(=O)O)c2)c(OC)c1,0.2
4,CN1CCN(c2ccc3nc(-c4c(N)c5c(F)cccc5[nH]c4=O)[nH]c3c2)CC1 [Dovitinib (TKI-258) Dilactic Acid],-0.364
5,C[C@@H]1CN(CC(=O)Nc2ccc3c(c2)Cc2cccc(-c4cc(=O)cc(N5CCOCC5)o4)c2S3)C[C@H](C)O1,-0.0572
6,"CO[C@H]1C[C@@H]2CC[C@@H](C)[C@@](O)(O2)C(=O)C(=O)N2CCCC[C@H]2C(=O)O[C@H]([C@H](C)C[C@@H]2CC[C@@H](OP(C)(C)=O)[C@H](OC)C2)CC(=O)[C@H](C)/C=C(\C)[C@@H](O)[C@@H](OC)C(=O)[C@H](C)C[C@H](C)/C=C/C=C/C=C/1C [Ridaforolimus (Deforolimus, MK-8669)]",0.419
7,FC(F)(F)c1ccc(/C=C/c2nc(COc3ccc(CCCCn4ccnn4)cc3)co2)cc1 [Mubritinib (TAK 165)],0.102
8,Cn1cnc(N)c2ncnc1-2 [3-Methyladenine (3-MA)],0.548
9,CS(=O)(=O)N1CCc2c(-c3cnc(N)nc3)nc(N3CCOCC3)nc21,0.207
10,NC1(c2ccc(-c3nc4ccn5c(=O)[nH]nc5c4cc3-c3ccccc3)cc2)CCC1,0.0391
11,COc1cc2nccc(Oc3ccc(NC(=O)NC4CC4)c(Cl)c3)c2cc1C(N)=O [Lenvatinib (E7080)],-0.0902
12,CN1CC[C@H](c2c(O)cc(O)c3c(=O)cc(-c4ccccc4Cl)oc23)[C@H](O)C1 [Flavopiridol (Alvocidib)],0.251
13,CC(C)(C)NS(=O)(=O)c1cncc(-c2cc(F)c3nc(N)nn3c2)c1,-0.0394
14,O=C1Nc2ccc(I)cc2/C1=C/c1cc(Br)c(O)c(Br)c1,1.35
15,Cc1ccc(NC(=O)c2ccc(CN3CCN(C)CC3)cc2)cc1Nc1nccc(-c2cccnc2)n1 [Imatinib Mesylate (STI571)],0.343
16,C[C@@H]1COC(Nc2ccc3ncnc(Nc4ccc(OCc5nccs5)c(Cl)c4)c3c2)=N1 [Varlitinib],-0.557
17,O=S(=O)(NCCNC/C=C/c1ccc(Br)cc1)c1cccc2cnccc12,-0.243
18,C=CC(=O)Nc1ccc2ncnc(Nc3cccc(Br)c3)c2c1,-0.936
19,Cc1ccc(Nc2nccc(N(C)c3ccc4c(C)n(C)nc4c3)n2)cc1S(N)(=O)=O,-0.0987

row,Compound,difference in log2 fold change of viability
1,CC(C)(C)c1cnc(CSc2cnc(NC(=O)C3CCNCC3)s2)o1,0.0393
2,O=C(NC[C@H](O)CO)c1ccncc1Nc1ccc(I)cc1F,-1.7
3,O=C1NC(=O)C(=Cc2ccc(-c3ccc(F)cc3)o2)S1 (stereo in doubt),-0.0657
4,Cc1c(NC(=O)OC[C@@H]2COCCN2)cn2ncnc(Nc3ccc4c(cnn4Cc4cccc(F)c4)c3)c12,-0.034
5,Cc1cnc(Nc2ccc(N3CCN(C)CC3)cc2)nc1Nc1cccc(S(=O)(=O)NC(C)(C)C)c1,-0.303
6,Cc1cnc(Nc2ccc(OCCN3CCCC3)cc2)nc1Nc1cccc(S(=O)(=O)NC(C)(C)C)c1,-0.00786
7,Cc1cc(C(C)Nc2ccccc2)c2nc(N3CCOCC3)cc(=O)n2c1 (stereo unspecified),0.222
8,OCCn1cc(-c2ccc3c(c2)CC/C3=N\O)c(-c2ccncc2)n1,0.00993
9,CN(C)CCCn1cc(C2=C(c3c[nH]c4ccccc34)C(=O)NC2=O)c2ccccc21,-0.243
10,CN1CCN(C2CCN(C(=O)Nc3cc(Oc4ccc(NC(=O)C5(C(=O)Nc6ccc(F)cc6)CC5)c(F)c4)ccn3)CC2)CC1 [Golvatinib (E7050)],0.0894
11,O=C(O)c1ccc(Nc2ncc3c(n2)-c2ccc(Cl)cc2C(c2c(F)cccc2F)=NC3)cc1,-0.0396
12,Cn1cc(-c2ccc3nnc(C(F)(F)c4ccc5ncccc5c4)n3n2)cn1,0.158
13,COc1cccc(-c2cc(=O)c3ccccc3o2)c1N,-0.103
14,Cc1cc(O)c2c(c1)C(=O)c1cccc(O)c1C2=O [Chrysophanic Acid],0.0332
15,COc1cc(Nc2ncc(F)c(Nc3ccc4c(n3)NC(=O)C(C)(C)O4)n2)cc(OC)c1OC,-0.353
16,CN1CCC(CNc2ccc3ncc(-c4cccc(OC(F)(F)F)c4)n3n2)CC1 [SGI-1776 free base],-0.0813
17,O=c1cc(N2CCOCC2)oc2c(-c3ccccc3)cccc12,0.224
18,N#Cc1c(Oc2ccc(F)c(NC(=O)Cc3cccc(C(F)(F)F)c3)c2)ccc2nc(NC(=O)C3CC3)sc12,-0.168
19,O=C(c1cccc(Cl)c1F)N1CCN(Cc2cccc(Nc3nccs3)n2)CC1,-0.738
